Results published in PubChem BioAssay.
The source made the active and inactive calls. Unless noted, the rule behind the calls is not given here.

Experiments:
[1] = anti-His antibody binders, primary screen, artefact control for SMM control protein annotation, biochemical, small-molecule microarray, 635 nm fluorescence (AID 1128); conditions: anti-His Alexa647 antibody binding, higher = more signal;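 note: score merges feature fluorescence with signal-to-noise for each printed compound spot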
[2] = test system: Human papillomavirus type 1a E7 protein (residues 1-88); assay: HPV1a E7 small-molecule binders, primary screen, biochemical, small-molecule microarray, residues 1-88, 635 nm (AID 1129); conditions: small-molecule microarray binding, fluorescence 635 nm; higher = more signal
[3] = target: Focal adhesion kinase 1 (Homo sapiens) (UniProt Q05397); assay: small-molecule microarray binders of FAK, primary screen, biochemical, 635/667 nm fluorescence, BSA, DTT (AID 1130); conditions: PTK2 binding, 635 nm fluorescence, higher = more signal;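 note: composite of spot emission at 667 nm and signal to noise over triplicate slides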
Focal adhesion kinase 1 (Homo sapiens), sequence (Q05397 whole entry, looked up): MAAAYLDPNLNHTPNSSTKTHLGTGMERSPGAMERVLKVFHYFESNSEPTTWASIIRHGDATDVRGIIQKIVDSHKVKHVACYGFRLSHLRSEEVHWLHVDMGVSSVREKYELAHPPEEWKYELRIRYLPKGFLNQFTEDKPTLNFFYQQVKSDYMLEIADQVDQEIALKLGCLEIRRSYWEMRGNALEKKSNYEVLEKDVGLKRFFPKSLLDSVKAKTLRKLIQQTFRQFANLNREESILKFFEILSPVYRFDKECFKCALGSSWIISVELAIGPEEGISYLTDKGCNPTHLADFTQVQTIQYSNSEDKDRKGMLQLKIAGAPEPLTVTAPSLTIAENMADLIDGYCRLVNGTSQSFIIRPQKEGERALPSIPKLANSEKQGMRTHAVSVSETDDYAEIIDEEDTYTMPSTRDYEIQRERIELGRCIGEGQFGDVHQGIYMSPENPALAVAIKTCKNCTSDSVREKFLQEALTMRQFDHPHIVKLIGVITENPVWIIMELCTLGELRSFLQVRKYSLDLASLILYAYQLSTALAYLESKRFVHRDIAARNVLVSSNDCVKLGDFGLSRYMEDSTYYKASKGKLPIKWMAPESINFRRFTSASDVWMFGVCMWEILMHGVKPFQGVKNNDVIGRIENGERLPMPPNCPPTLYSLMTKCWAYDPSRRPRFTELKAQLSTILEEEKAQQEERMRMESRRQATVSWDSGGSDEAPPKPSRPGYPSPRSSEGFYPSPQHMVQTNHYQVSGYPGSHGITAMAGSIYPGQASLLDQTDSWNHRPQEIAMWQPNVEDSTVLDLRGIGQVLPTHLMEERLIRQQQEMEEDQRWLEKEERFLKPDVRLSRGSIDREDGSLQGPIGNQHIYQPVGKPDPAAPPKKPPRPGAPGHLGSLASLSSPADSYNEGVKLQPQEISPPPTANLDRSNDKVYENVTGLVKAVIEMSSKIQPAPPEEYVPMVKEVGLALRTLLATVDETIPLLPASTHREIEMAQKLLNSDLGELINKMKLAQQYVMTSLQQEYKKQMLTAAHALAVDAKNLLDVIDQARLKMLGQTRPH

[4] = test system: Fibrinogen (Alexa647-labelled); assay: fibrinogen binders on compound microarrays, profiling panel, artefact control for SMM control-protein annotation, biochemical, small-molecule microarray, 635/667 nm fluorescence (AID 1131); conditions: fibrinogen-A647 binding fluorescence, higher = more signal;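 note: z-score merges 667 nm fluorescence with per-spot signal-to-noise over triplicate slides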
[5] = target: Follistatin (Homo sapiens) (UniProt P19883); assay: follistatin binders on small-molecule microarrays, primary screen, biochemical, small-molecule microarray, 635/667 nm fluorescence (AID 1132); conditions: FST binding, 635 nm fluorescence, higher = more signal
Follistatin (Homo sapiens), sequence (P19883 whole entry, looked up): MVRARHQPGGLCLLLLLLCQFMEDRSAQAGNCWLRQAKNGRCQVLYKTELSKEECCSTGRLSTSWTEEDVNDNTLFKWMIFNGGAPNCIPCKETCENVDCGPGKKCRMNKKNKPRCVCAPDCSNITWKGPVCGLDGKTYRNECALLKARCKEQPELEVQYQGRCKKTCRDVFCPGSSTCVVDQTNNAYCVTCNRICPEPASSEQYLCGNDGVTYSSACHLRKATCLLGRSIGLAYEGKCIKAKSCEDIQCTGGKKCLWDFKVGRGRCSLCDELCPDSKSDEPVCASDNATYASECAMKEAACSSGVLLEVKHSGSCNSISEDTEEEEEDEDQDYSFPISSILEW

[6] = target: Fibroblast growth factor 2 (Homo sapiens) (UniProt P09038); assay: FGF2 binders on small-molecule microarrays, primary screen, biochemical, small-molecule microarray, 635/667 nm fluorescence (AID 1133); conditions: small-molecule microarray binding, FGF2, fluorescence 635/667; higher = more signal
Fibroblast growth factor 2 (Homo sapiens), sequence (P09038 whole entry, looked up): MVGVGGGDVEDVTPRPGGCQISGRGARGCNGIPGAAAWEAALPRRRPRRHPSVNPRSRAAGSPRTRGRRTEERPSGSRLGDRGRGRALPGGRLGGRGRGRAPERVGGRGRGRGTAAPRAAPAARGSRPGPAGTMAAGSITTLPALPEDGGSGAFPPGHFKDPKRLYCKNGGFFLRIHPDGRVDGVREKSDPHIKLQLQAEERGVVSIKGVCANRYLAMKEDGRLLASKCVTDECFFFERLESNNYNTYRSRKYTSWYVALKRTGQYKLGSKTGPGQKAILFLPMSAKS

[7] = mitochondrial membrane potential change in A549 cells, profiling panel, cell-based, JC-1 fluorescence, basal, 24 h, 100 nL (AID 1138); conditions: higher = more signal;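 note: A549 lung adenocarcinoma cells under basal conditions with no added stimulus; test concentration not given here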
Lefty1 = Lefty1 binders on small-molecule microarrays, primary screen, biochemical, small-molecule microarray, 635/667 nm fluorescence (AID 1139); conditions: small-molecule microarray binding, fluorescence 635/667; higher = more signal
[8] = test system: wheat germ agglutinin (Triticum aestivum), Alexa647-labelled; assay: wheat germ agglutinin binders on compound microarrays, profiling panel, artefact control for SMM control-protein annotation, biochemical, small-molecule microarray, 635/667 nm fluorescence (AID 1140); conditions: WGA-A647 binding, 635 nm fluorescence, higher = more signal;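 note: score merges 667 nm feature emission with signal to noise over triplicate slides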
[9] = target: Luciferin 4-monooxygenase (Photinus pyralis) (UniProt P08659); assay: firefly luciferase enzyme inhibitors, primary screen, biochemical, luminescence, purified enzyme, 2006 set (AID 1141); conditions: SteadyGlo luminescence, 30 min, higher = more signal, called active from +8 up or from −8 down;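 note: cell-free assay with purified firefly luciferase at 100 ng per well in PBS; test concentration not given here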
Luciferin 4-monooxygenase (Photinus pyralis), sequence (P08659 whole entry, looked up): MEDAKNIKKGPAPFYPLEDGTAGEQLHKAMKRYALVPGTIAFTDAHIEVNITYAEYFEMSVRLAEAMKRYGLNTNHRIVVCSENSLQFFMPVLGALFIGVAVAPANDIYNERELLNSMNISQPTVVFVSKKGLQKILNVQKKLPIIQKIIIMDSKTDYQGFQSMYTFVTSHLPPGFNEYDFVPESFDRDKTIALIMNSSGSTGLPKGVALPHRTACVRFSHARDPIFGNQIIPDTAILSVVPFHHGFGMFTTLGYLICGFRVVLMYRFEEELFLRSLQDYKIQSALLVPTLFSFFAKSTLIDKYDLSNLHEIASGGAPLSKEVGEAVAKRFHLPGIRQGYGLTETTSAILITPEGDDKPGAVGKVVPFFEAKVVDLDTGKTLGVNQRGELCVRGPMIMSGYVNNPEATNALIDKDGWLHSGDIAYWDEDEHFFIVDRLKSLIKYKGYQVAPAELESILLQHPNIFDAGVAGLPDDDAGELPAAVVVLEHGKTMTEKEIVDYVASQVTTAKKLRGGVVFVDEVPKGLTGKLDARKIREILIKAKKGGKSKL

[10] = test system: Wnt5a (protein binding on small-molecule microarray); assay: Wnt5a binders on small-molecule microarray, primary screen, biophysical, 635/667 nm fluorescence (AID 1142); conditions: 635 nm fluorescence, higher = more signal;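 note: fluorescence read at 667 nm with signal to noise per printed feature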
[11] = cell viability in Huh7 cells, primary screen, cytotoxicity control for HCV replication inhibitor project, CellTiter-Glo luminescence, basal, 48 h (AID 1143); conditions: Huh7 HCV replicon, higher = more signal, called active from +8 up or from −8 down;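 note: Huh7 hepatoma cells carrying a hepatitis C replication reporter with no stimulus; test concentration not given here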
[12] = P. aeruginosa biofilm formation inhibitors, primary screen, PAO1 strain, BacTiter-Glo luminescence, LB-PBS (AID 1144); conditions: 12 h, higher = more signal
[13] = CREB reporter modulators without forskolin, primary screen, cell-based, PC12, CRE-LacZ reporter, unstimulated (AID 1145); conditions: no forskolin, luminescence, 4.5 h, higher = more signal, called active from +8 up or from −8 down
[14] = CREB reporter modulators under forskolin, primary screen, cell-based, PC12, CRE-LacZ reporter, forskolin-stimulated (AID 1146); conditions: luminescence, 4.5 h, higher = more signal, called active from +8 up or from −8 down;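 note: PC12 cells with 6xCRE LacZ reporter stimulated by forskolin 10 µM; beta-galactosidase reporter signal reflecting CREB driven transcription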
[15] = target: Streptavidin (Streptomyces avidinii) (UniProt P22629); assay: streptavidin binders on small-molecule microarray, primary screen, artefact control for SMM compound annotation, biophysical, 635/667 nm fluorescence (AID 1147); conditions: streptavidin binding, higher = more signal;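 note: signal reflects streptavidin binding to arrayed compounds as a control protein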
Streptavidin (Streptomyces avidinii), sequence (P22629 whole entry, looked up): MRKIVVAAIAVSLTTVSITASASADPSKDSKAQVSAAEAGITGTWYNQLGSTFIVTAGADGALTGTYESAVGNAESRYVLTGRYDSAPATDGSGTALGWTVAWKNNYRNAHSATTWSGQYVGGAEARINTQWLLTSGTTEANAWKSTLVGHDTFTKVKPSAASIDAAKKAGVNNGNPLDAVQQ

[16] = small-molecule binders of probe aInhba, primary screen, biochemical, small-molecule microarray, 635/667 nm fluorescence (AID 1148); conditions: higher = more signal;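 note: score merges 667nm spot fluorescence with signal-to-noise for antibody binding to printed compounds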
Torsin-1A (Homo sapiens) [17] = target: Torsin-1A (Homo sapiens) (UniProt O14656); assay: torsin A binders from cell lysate, primary screen, small-molecule microarray, wild-type, 635/667 nm (AID 1149); conditions: COS7 hTOR1A-WT lysate, 635 nm fluorescence, higher = more signal
Torsin-1A (Homo sapiens), sequence (O14656 whole entry, looked up): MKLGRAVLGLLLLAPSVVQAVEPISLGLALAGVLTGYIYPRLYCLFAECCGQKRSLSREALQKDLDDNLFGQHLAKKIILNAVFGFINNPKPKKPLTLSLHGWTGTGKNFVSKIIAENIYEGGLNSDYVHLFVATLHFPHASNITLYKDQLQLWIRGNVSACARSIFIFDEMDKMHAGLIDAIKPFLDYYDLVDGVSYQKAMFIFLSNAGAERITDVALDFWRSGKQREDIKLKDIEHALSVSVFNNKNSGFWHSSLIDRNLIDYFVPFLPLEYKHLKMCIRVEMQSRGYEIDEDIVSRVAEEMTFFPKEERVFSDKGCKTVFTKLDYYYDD

Torsin-1A (Homo sapiens) [18] = target: Torsin-1A (Homo sapiens) (UniProt O14656); assay: small-molecule binders of mutant TOR1A in lysate, primary screen, cell lysate, small-molecule microarray, COS7 lysate, 635/667 nm fluorescence (AID 1150); conditions: COS7 hTOR1A mutant lysate, 635 nm fluorescence, higher = more signal;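 note: score pools 667 nm emission and signal to noise measuring lysate protein binding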
[19] = test system: Sonic hedgehog protein (Shh); assay: small-molecule binders of Shh protein, primary screen, biochemical, small-molecule microarray, 635/667 nm fluorescence (AID 1151); conditions: small-molecule microarray binding, 635 nm fluorescence; higher = more signal;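 note: Shh protein binding to compounds spotted on small-molecule microarray slides; score combines spot fluorescence intensity with signal-to-noise across triplicate slides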

Work on `O=C1C[C@@](C(=O)NCCN2CCOCC2)(c2ccc([N+](=O)[O-])cc2)[C@@H](c2ccc(CO)cc2I)N1C1CCCCC1` yielded a composite z-score [1] of 1.27, a composite z-score [2] of 1.24 and a composite z-score [3] of 0.211. It also gave a composite z-score [4] of -0.415, a composite z-score [5] of 1.15 and a composite z-score [6] of 0.94. For the same compound, the z-score [7] was 1.8, the composite z-score (Lefty1) was 0.992 and the composite z-score [8] was 0.308. For the same compound, the z-score [9] was 1.35 (inactive), the composite z-score [10] was 0.642 and the z-score [11] was -4.95 (inactive). The z-score [12] was -1.36 (inactive), the z-score [13] was 0.0279 (inactive) and the z-score [14] was -1.11 (inactive). For the same compound, the composite z-score [15] was -0.0491, the composite z-score [16] was -0.0468 and the composite z-score (Torsin-1A (Homo sapiens) [17]) was -0.308. It also gave a composite z-score (Torsin-1A (Homo sapiens) [18]) of 0.896 and a composite z-score [19] of 1.92.

With `CCCNC(=O)[C@@]1(c2ccc([N+](=O)[O-])cc2)CC(=O)N(C2CCCCC2)[C@@H]1c1ccc(CO)cc1` the composite z-score [1] was 1.86, the composite z-score [2] was 1.24 and the composite z-score [3] was 0.548. The composite z-score [4] was 0.831, the composite z-score [5] was 1.24 and the composite z-score [6] was 1.66. The z-score [7] was 1.34, the composite z-score (Lefty1) was 0.344 and the composite z-score [8] was 0.533. For the same compound, the z-score [9] was -0.92 (inactive), the composite z-score [10] was -0.0471 and the z-score [11] was -1.83 (inactive). The z-score [12] was 0.812 (inactive), the z-score [13] was 0.324 (inactive) and the z-score [14] was -0.775 (inactive). The composite z-score [15] was 0.206, the composite z-score [16] was 0.138 and the composite z-score (Torsin-1A (Homo sapiens) [17]) was 0.0388. For the same compound, the composite z-score (Torsin-1A (Homo sapiens) [18]) was 0.455 and the composite z-score [19] was 0.511.

`COc1ccc(C#Cc2ccc3c(c2)[C@]2(C(=O)N3)[C@H](c3ccc(O)cc3)N3[C@H](c4ccccc4)[C@H](c4ccccc4)OC(=O)[C@H]3[C@@H]2C(=O)O)cc1` showed a composite z-score [1] of 2.03, a composite z-score [2] of 1.06 and a composite z-score [3] of 0.324. It also gave a composite z-score [4] of 0.457, a composite z-score [5] of 0.127 and a composite z-score [6] of -0.218. The z-score [7] was -2.05, the composite z-score (Lefty1) was -0.211 and the composite z-score [8] was -0.178. For the same compound, the z-score [9] was -1.37 (inactive), the composite z-score [10] was 0.136 and the z-score [11] was -4.66 (inactive). For the same compound, the z-score [12] was -1.04 (inactive), the z-score [13] was 0.478 (inactive) and the z-score [14] was -0.478 (inactive). It also gave a composite z-score [15] of 0.942, a composite z-score [16] of 0.11 and a composite z-score (Torsin-1A (Homo sapiens) [17]) of 0.0897. For the same compound, the composite z-score (Torsin-1A (Homo sapiens) [18]) was 0.721 and the composite z-score [19] was 0.248.

`COc1cc(CO)cc(I)c1O[C@H]1C=C(C(=O)NCCO)C[C@@H](NCc2ccc(F)cc2)[C@@H]1O` gave a composite z-score [1] of -1, a composite z-score [2] of 0.822 and a composite z-score [3] of -0.123. The composite z-score [4] was 0.619, the composite z-score [5] was 0.951 and the composite z-score [6] was 1.03. It also gave a z-score [7] of 1.18, a composite z-score (Lefty1) of 1.01 and a composite z-score [8] of 0.518. For the same compound, the z-score [9] was -0.0701 (inactive), the composite z-score [10] was 0.617 and the z-score [11] was -1.76 (inactive). For the same compound, the z-score [12] was -0.613 (inactive), the z-score [13] was 10 (active) and the z-score [14] was -1.05 (inactive). The composite z-score [15] was -0.156, the composite z-score [16] was -0.101 and the composite z-score (Torsin-1A (Homo sapiens) [17]) was 0.0626. For the same compound, the composite z-score (Torsin-1A (Homo sapiens) [18]) was 0.0975 and the composite z-score [19] was 0.591.

For `COCCOC(=O)N1C(=O)[C@@]2(c3cc(C#Cc4ccc(OC)cc4)ccc31)[C@H](C(=O)Nc1nc3ccccc3s1)[C@H]1C(=O)O[C@H](c3ccccc3)[C@H](c3ccccc3)N1[C@@H]2c1ccc(OCCO)cc1`, the composite z-score [1] was 1.14, the composite z-score [2] was 1.12 and the composite z-score [3] was 0.168. It also gave a composite z-score [4] of 0.809, a composite z-score [5] of 1.17 and a composite z-score [6] of 1.28. It also gave a z-score [7] of -2.19, a composite z-score (Lefty1) of 0.87 and a composite z-score [8] of 0.494. For the same compound, the z-score [9] was -3.71 (inactive), the composite z-score [10] was 0.755 and the z-score [11] was -1.12 (inactive). The z-score [12] was 0.133 (inactive), the z-score [13] was 0.757 (inactive) and the z-score [14] was 0.442 (inactive). For the same compound, the composite z-score [15] was 1.12, the composite z-score [16] was 0.246 and the composite z-score (Torsin-1A (Homo sapiens) [17]) was -0.129. For the same compound, the composite z-score (Torsin-1A (Homo sapiens) [18]) was 0.337 and the composite z-score [19] was 1.84.
